An excerpt weighted towards active compounds, which were near 2.1% of everything screened.
TDP43 rescue – rescues yeast growth from TDP-43 toxicity | TDP-43 expressing yeast growth rescue, BacTiter-Glo, 24 h | Potency, µM (series often up to 46.1 µM), inactives show top-dose growth rescue (activation), usual class: activators | actives 1.8% (n = 410,000) | AID 652104; also: % of control where 0% means no effect; nearly all actives have a fitted effect of over 50% in size
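In this qHTS, compounds that restore growth of yeast expressing TDP-43 appear as activators. Cells (OD600=0.02, galactose medium, raffinose-pregrown) are incubated with compound 24 hr at 30 deg C and growth is quantified by BacTiter-Glo.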
aSyn yeast inh – alpha-synuclein toxicity inhibition in yeast | Yeast expressing alpha-synuclein, growth rescue, BacTiter-Glo, 24 h | Potency, µM (series often up to 46.1 µM), for inactives: at the top dose growth rescue (activation), hits mostly activators | actives 0.14% (n = 370,000) | AID 652106; also: % of control where 0% means no effect; nearly all actives have a fitted effect of over 65% in size
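Readout is rescue of growth in alpha-synuclein-expressing yeast, so inhibitors of toxicity appear as activators. Growth after 24 hr at 30 deg C in galactose medium is quantified by luminescence.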
FUS yeast rescue – FUS proteinopathy suppression in yeast; actives 0.24% (n = 390,000); Potency, µM (doses to about 76.6 µM), actives largely listed as activators; S. cerevisiae FUS-expressing, growth rescue, OD600, 24 h; AID 1347120;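 also: plate controls were DMSO vehicle for no effect and reference control for full effect; nearly all actives have a fitted effect of over 55% in size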
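Compound concentration series was pinned onto galactose-induced FUS-expressing yeast seeded at OD 0.005. Plates sat 24hr at 30C; absorbance at 600 nm gave growth. DMSO served as background control.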
Abeta rescue – compounds reversing amyloid beta toxicity in yeast; yeast expressing A-beta42, growth rescue, OD600, 48 h; response scale: 0% DMSO, 100% iron-clioquinol control; Potency, µM (series often up to 46.1 µM), most hits filed as activators; actives 0.063% (n = 410,000); AID 1347071; also: nearly all actives have a fitted effect of over 55% in size
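Growth rescue measured by 600 nm absorbance after 48 h yeast culture at 30 C with compound. Values normalized between DMSO and an equimolar ferric chloride plus clioquinol control.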
Numbers without * were called inactive; i = inactive; u = inconclusive; x = not tested or not shown; [ ] = dose if it differs, or a comment. Calls follow the shape of the dose curve; as a rule, active = well fitted curve in the direction sought with a large enough effect; inconclusive = small, poorly fitted or top-dose-only effect, or another doubt; inactive = no such curve, though single readings can be large; an effect the other way counts as inactive or inconclusive. Potency is read from the fitted curve at half-maximal effect.

SMILES | TDP43 rescue | aSyn yeast inh | FUS yeast rescue | Abeta rescue
COc1ccccc1CNC(=O)NCCCN1CCN(c2ccc(F)cc2)CC1 | x | x | i | x
COc1ccc(CSc2nnc(SCc3ccccc3)s2)cc1 | x | x | i | x
COc1ccc(C(C)(NC(C)=O)c2nc(/C=C/c3ccccc3)cs2)cc1 (stereo not given) | 24% | -18% | u | i
Nc1nc(=S)c2n[nH]nc2[nH]1 | x | -1% | x | x
CN(C(=O)CC(=O)Nc1ccc2nc3n(c(=O)c2c1)CCCCC3)c1ccccc1F | -10% | x | i | i
CC(=O)N1CCc2c(sc3c2c(=O)n(-c2cccc(Cl)c2)c(=O)n3Cc2ccc(F)cc2Cl)C1 | 11µM* | x | i | i
NC(=S)N/N=C/c1ccc(-c2cc(Cl)c(Cl)cc2Cl)o1 | 4% | 23% | i | 13µM*
C=CCn1c(C)cc(C(=O)CSc2nnc(Cc3ccccc3)o2)c1C | 2.5µM* | 2% | i | u
O=C(OCC(=O)c1cccc2ccccc12)c1ccc(CO)cc1 | 14µM* | 16% | i | i
CCOC(=O)[C@]12CCCCC/C=C\1N(Cc1ccc(OC)cc1)C(=O)[C@H]2CC(=O)NCCCOC | x | x | i | x
Cc1nc(C)c(-c2csc(Nc3ccc(Cl)cn3)n2)s1 | 13µM* | -27% | i | i
COc1cc(C2Oc3ccccc3C=C2[N+](=O)[O-])cc(OC)c1OC (stereo not given) | 5µM* | u | i | i
O=C(OCC#CCSc1nnc(-c2cccc3ccccc23)o1)c1ccc(F)nc1 | x | x | i | x
CCOC(=O)c1ccc(NC(=O)CSc2nnc(SCc3cccc4ccccc34)s2)cc1 | x | x | i | x
C=CCNc1nc(Nc2ccc(OC)cc2)nc(OC)n1 | 20µM* | -15% | i | i
CCOc1ccc(C(=O)N2CCC(c3noc(-c4ccc(S(=O)(=O)N5CCCC5)cc4)n3)CC2)cc1 | 1% | x | 16µM* | i
O=[N+]([O-])c1ccc(N2CCN(Cc3ccccc3)CC2)s1 | -7% | -11% | i | i
Cc1c(C(=S)Nc2ccccc2)cnn1-c1ccccc1 | 16µM* | 6% | x | i
CCCN1C(=O)/C(=C\c2ccncc2)SC1=Nc1ccccc1 | u | -4% | x | i
CCSc1ncc(Cl)c(C(=O)N2CCN(c3ccccc3OC)CC2)n1 | 35µM* | x | i | i
CCOCCCNC(=O)c1cnc2sc(N3CCCCCC3)nn2c1=O | 6% | x | i | i
CC(c1ccc2ccccc2c1)c1ccccc1C(=O)O (stereo not given) | 5.6µM* | -11% | i | i
CN1CCOc2cc(S(=O)(=O)N3CCN(c4nc(-c5cccs5)nc5ccccc45)CC3)ccc21 | x | -7% | x | x
Cc1cc(Cl)n2c(nc3ccccc32)c1C#N | 3.2µM* | -71% | i | i
O=C(Nc1nnc(-c2ccc(F)cc2)o1)c1cccc([N+](=O)[O-])c1 | 11µM* | u | i | u
SMILES | TDP43 rescue | aSyn yeast inh | FUS yeast rescue | Abeta rescue
O=c1cc(CSc2ccc(Cl)cc2)nc(-c2ccccc2)[nH]1 | -12% | -4% | i | i
Fc1ccc(Sc2cc(Cl)c(-c3ccccc3)nn2)cc1 | 16µM* | -1% | i | i
Cc1ccc(CN2CCN(/N=C\C(Br)=C\c3ccccc3)CC2)cc1 | 13µM* | 2% | i | i
c1ccc(-c2c[nH]c3cccc(C4CCCCC4)c23)cc1 | x | x | i | x
N#CCSc1nnc(Cc2cccs2)n1C1CCCCC1 | u | -3% | i | i
COc1ccccc1Cc1c(-c2ccco2)nc2c(C)cc(Br)cn12 | u | -71% | i | i
CCOc1ccc(C(=O)CCC(=O)Nc2ccccc2C)cc1 | u | 8% | i | i
CCN(C(=O)c1cnc(N2CCN(c3ncccn3)CC2)c2ccccc12)c1cccc(Cl)c1 | u | -18% | i | i
Cc1ccc(S(=O)(=O)N2CCN(c3ncnc4scc(-c5ccccc5)c34)CC2)cc1 | 16% | 9% | x | i
CC(Oc1ccc(Br)cc1)c1nc2c3ccccc3nc(=S)n2[nH]1 (stereo not given) | -9% | 17% | 35µM* | u
O=C(CSc1nnc(SCc2cccc3ccccc23)s1)c1ccc(F)cc1 | x | x | i | x
COC(=O)c1ccc(-c2ccc3c(c2)[C@]2(CCC[C@@H](O)[C@@H]2NC(=O)CCc2ccccc2)C(=O)N3Cc2ccccc2)cc1 | x | x | i | x
COc1cnc(-c2ccccn2)nc1Sc1ccc(F)cc1 | -19% | 9% | i | 10µM*
C=CCc1ccccc1OCC(O)CN1C(=O)c2ccccc2C1=O (stereo not given) | 11µM* | 17% | i | i
CCn1c(/C=C/c2ccc(O)cc2)nc2ccccc2c1=O | 18µM* | 2% | i | i
CN(C)c1ccc(C(=O)Oc2cc(O/N=[N+](\[O-])N(C)C)c([N+](=O)[O-])cc2[N+](=O)[O-])cc1 | x | -73% | x | x
CC(=O)Nc1ccccc1OCC(=O)c1cc(C)n(Cc2cccs2)c1C | 22µM* | -10% | i | i
O=C(Cc1ccccc1)Nc1cccc(N2C(=O)C=CC2=O)c1 | 6.3µM* | 2% | x | i
N#Cc1c(Cl)cccc1N1CCSCC1 | u | 10% | i | i
Cc1c(C(=O)N2CCN(S(=O)(=O)c3cc(F)ccc3F)CC2)oc2ccccc12 | 14µM* | 9% | i | i
NC(=Nc1nc(-c2ccccn2)cc2ccccc12)c1ccccn1 | 3.2µM* | u | x | u
c1ccc(CNc2ncnc3sc4c(c23)CCCC4)nc1 | 13µM* | 2% | i | i
COc1ccc(-c2nc3c(C)cc(Br)cn3c2Cc2cccc(F)c2)cc1OC | 16µM* | 7% | u | i
O=C(c1ccc(-c2cccc(C(F)(F)F)c2)o1)N1CCN(c2ccccc2O)CC1 | 16µM* | 9% | i | u
CCOc1ccc(C(=O)/C=C/c2cc(OC)c(OC)c(OC)c2)cc1 | 25% | -10% | i | i
N#Cc1ccc(NC(=O)COc2ccccc2C(=O)Nc2ccccc2)cc1 | x | 0% | x | x
O=c1c2ccccc2sn1-c1ccc(Cl)c(S(=O)(=O)N2CCOCC2)c1 | x | -81% | x | x
CCC(Oc1ccc(F)cc1)C(=O)Nc1nc2c(s1)CCCC2 (stereo not given) | 11µM* | x | i | u
Cc1ccc(NC(=O)c2ccccc2NC(=O)c2cccnc2)cc1 | -7% | -5% | i | i
N=c1c2c(-c3ccccc3)c(-c3ccccc3)n(Cc3ccccc3)c2ncn1C1CCOCC1 | x | x | i | x
